Records with an inconclusive call do not appear. The source made the active and inactive calls. Unless noted, the call rests on the fitted dose curve; in most records, active means well fitted curve in the direction sought with a large enough effect; inconclusive means small, poorly fitted or top-dose-only effect, or another doubt; inactive means no such curve, though single readings can be large; an effect the other way counts as inactive or inconclusive.
Experiments:
[1] = target: Alpha-galactosidase (Coffea arabica) (UniProt Q42656); experiment: Counterscreen for Glucocerebrosidase Inhibitors: qHTS Assay for Coffee Bean alpha-Galactosidase at pH 4.5 (AID 957); further: series mostly up to about 77 µM
Sequence of Alpha-galactosidase (Coffea arabica) (Q42656 whole entry, looked up): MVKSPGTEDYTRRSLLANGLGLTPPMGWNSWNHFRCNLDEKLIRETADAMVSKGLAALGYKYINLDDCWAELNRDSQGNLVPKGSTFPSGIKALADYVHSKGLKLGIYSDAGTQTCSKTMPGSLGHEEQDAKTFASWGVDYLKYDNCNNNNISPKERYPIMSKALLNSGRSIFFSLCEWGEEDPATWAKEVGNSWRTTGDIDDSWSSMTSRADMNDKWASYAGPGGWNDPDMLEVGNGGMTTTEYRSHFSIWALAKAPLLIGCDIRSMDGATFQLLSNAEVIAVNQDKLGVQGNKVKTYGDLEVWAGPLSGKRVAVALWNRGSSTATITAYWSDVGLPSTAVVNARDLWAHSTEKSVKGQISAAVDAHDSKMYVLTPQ
How it was run: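 Green coffee bean enzyme (2 nM final) was incubated with compounds (0.7 nM to 77 uM) and 4-methylumbelliferyl alpha-D-galactopyranoside (80 uM final) in 50 mM citric acid, 0.005% Tween-20, pH 4.5, 20 min at room temperature; AC50 from Hill fits.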

[2] = target: Alpha-galactosidase (Coffea arabica) (UniProt Q42656); experiment: Counterscreen for Glucocerebrosidase Inhibitors: qHTS Assay for Coffee Bean alpha-Galactosidase at pH 5.9 (AID 998)
How it was run: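 Compounds were titrated from 0.7 nM to 77 uM against green coffee bean alpha-galactosidase (2 nM) using 80 uM fluorogenic 4-methylumbelliferyl substrate. After 20 min at room temperature, reactions were stopped at pH 10 and read by fluorescence.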

[3] = Validation screen for inhibitors of Lassa infection (AID 463096; calls by dose curve)
[4] = Inducers of the Endoplasmic Reticulum Stress Response (ERSR) in human glioma: Validation (AID 504836)
How it was run: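 ERSR induction read as luciferase luminescence (Bright-Glo, 10 min at room temperature) in stably transfected human U87-MG glioma cells exposed to compounds for 16 h, using GRP78 as sensor.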

[5] = qHTS for Inhibitors of the Functional Ribonucleoprotein Complex (vRNP) of Lassa (LASV) Arenavirus: LASV Primary Screen - GLuc reporter signal (AID 1347082; calls by dose curve; tested in HEK293 reporter line; further: series mostly up to about 57 µM; nearly all actives have a fitted effect of over 60% in size)
[6] = qHTS for Inhibitors of the Functional Ribonucleoprotein Complex (vRNP) of Lassa (LASV) Arenavirus: Viability assay - alamar blue signal for LASV Primary Screen (AID 1347083; calls by dose curve; tested in HEK293 reporter line; further: series mostly up to about 57 µM; nearly all actives have a fitted effect of over 80% in size)
[7] = qHTS for Inhibitors of the Functional Ribonucleoprotein Complex (vRNP) of Lymphocytic Choriomeningitis Arenaviruses (LCMV): Viability assay - alamar blue signal for LCMV Primary Screen (AID 1347085; calls by dose curve; tested in HEK293 reporter line; further: series mostly up to about 57 µM; nearly all actives have a fitted effect of over 80% in size)
[8] = target: Nucleoprotein (Lymphocytic choriomeningitis virus (strain Armstrong)) (UniProt P09992); experiment: qHTS for Inhibitors of the Functional Ribonucleoprotein Complex (vRNP) of Lymphocytic Choriomeningitis Arenaviruses (LCMV): LCMV Primary Screen - GLuc reporter signal (AID 1347086; calls by dose curve; further: series mostly up to about 57 µM; nearly all actives have a fitted effect of over 70% in size)
Sequence of Nucleoprotein (Lymphocytic choriomeningitis virus (strain Armstrong)) (P09992 whole entry, looked up): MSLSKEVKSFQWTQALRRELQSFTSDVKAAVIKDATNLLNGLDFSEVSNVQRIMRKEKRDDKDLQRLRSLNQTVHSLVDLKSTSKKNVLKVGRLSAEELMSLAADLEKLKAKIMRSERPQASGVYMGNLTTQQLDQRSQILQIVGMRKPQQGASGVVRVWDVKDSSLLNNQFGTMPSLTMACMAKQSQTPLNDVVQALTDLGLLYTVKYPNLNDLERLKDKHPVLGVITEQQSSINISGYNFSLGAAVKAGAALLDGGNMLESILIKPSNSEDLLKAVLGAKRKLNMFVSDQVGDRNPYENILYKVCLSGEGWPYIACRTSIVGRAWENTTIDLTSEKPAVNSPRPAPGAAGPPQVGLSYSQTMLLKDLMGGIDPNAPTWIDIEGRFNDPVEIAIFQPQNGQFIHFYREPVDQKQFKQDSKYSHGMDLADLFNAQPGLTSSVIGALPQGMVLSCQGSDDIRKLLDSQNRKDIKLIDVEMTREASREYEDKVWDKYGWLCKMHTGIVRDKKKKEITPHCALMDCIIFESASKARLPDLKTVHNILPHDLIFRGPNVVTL

Measured: Potency

N#CC(C#N)=C(N)/C(C#N)=C/c1ccc(O)cc1
inactive: all assays above

Fc1ccc(CN(C2=NCCN2)c2c(Cl)cccc2Cl)cc1
inactive: all assays above

CC(=O)NNC(=O)N1Cc2ccccc2Oc2ccc(Cl)cc21
inactive: all assays above

Cn1cc(C(=O)OCC2CCN(CCNS(C)(=O)=O)CC2)c2ccccc21
inactive: all assays above

[Li+]
inactive: all assays above

O=C1NC(c2cccc([N+](=O)[O-])c2)=CCN1c1ccccc1O
inactive: all assays above

NC(=O)C(=O)O
inactive: all assays above

CNc1cc(NS(=O)(=O)c2ccc(N)cc2)nc(NC)n1
inactive: all assays above

COc1cc(N)c(Cl)cc1C(=O)OCCN1CCCCC1
inactive: all assays above

O=C(O)c1cc(=O)c2c(Cl)cc(Cl)cc2[nH]1
inactive: all assays above

O=C(O)C1=CCNCC1
inactive: all assays above

CN(C)c1nc(N)c(C(=O)N=C(N)N)nc1Cl
inactive: all assays above

C=CC[C@H](N)C(=O)O
inactive: all assays above

COc1cc(/C=C(\C#N)C(=O)c2ccc(O)c(O)c2)cc(I)c1O
inactive: all assays above

C[N+](C)(C)CC=O
inactive: all assays above

CC[N+](CC)(CC)CC(=O)Nc1c(C)cccc1C
inactive: all assays above

COc1cc2c(CCNC(C)=O)c[nH]c2cc1Cl
inactive: all assays above

CCCCCCCCCCC/C=C\C(C)(C)/C=C\CCCC(=O)O
inactive: all assays above

O=C(O)CC[C@@H](C(=O)O)N1C(=O)c2ccccc2C1=O
inactive: all assays above

c1ccc2nc(C3=NCCN3)ccc2c1
inactive: all assays above

O=C(O)c1cccnc1C(=O)O
inactive: all assays above

N#C/C(=C\c1ccc(O)c(O)c1)C(=O)c1ccc(O)c(O)c1
inactive: all assays above

CCC(=O)N1CCN(C(=O)c2ccccc2)CC1
inactive: all assays above

O=c1[nH]c2cc(Cl)ccc2c(O)c1-c1ccc(Oc2ccccc2)cc1
inactive: all assays above

NC(N)=NCCCCN=C(N)N
inactive: all assays above

CSC(=N)N
inactive: all assays above
